From PubChem BioAssay
The list is not random: actives were taken first. Their share in the collection is about 3%.
Sm TGR inh – S. mansoni TGR enzyme inhibition | Q962Y6 | purified TGR, DTNB reduction, TNB absorbance 405 nm | Potency, µM (highest dose often 114 µM), hits mostly inhibitors | 3% of 360,000 active | AID 485364; also: nearly all actives have a fitted effect of over 60% in size
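Kinetic colorimetric format: TGR-catalysed, NADPH-driven DTNB reduction monitored via TNB absorbance. Enzyme dispensed at 20 nM; compound exposure 15 min at room temperature before reaction start.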
RE007 growth inh – less growth of the S. pombe RE007 Vpr strain; 0.21% of 360,000 active; S. pombe RE007 Vpr strain, BacTiter-Glo ATP luminescence, 24 h; Potency, µM (top dose mostly 92.2 µM), actives largely listed as inhibitors; AID 651644; active = well fitted falling curve with a large enough effect; inconclusive = small, poorly fitted or top-dose-only effect; inactive = no such curve, though single readings can be large or run the other way; also: nearly all actives have a fitted effect of over 50% in size
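Fission yeast strain RE007, carrying one chromosomally integrated HIV-1 vpr copy, was seeded at OD 0.01 in PMG+AL medium with 23 nL pinned compound. After 24 h at 30 °C and 99% humidity, viability was read by BacTiter-Glo luminescence.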
LmPK inhibitor – LmPK (Leishmania mexicana) enzyme inhibition | Q27686 | purified LmPK, Kinase-Glo ATP luminescence, 1 h | Potency, µM (titrated, usually from 57.5 µM), most hits filed as inhibitors | 0.37% of 290,000 active | AID 1721
Target sequence (Q27686 whole entry, looked up): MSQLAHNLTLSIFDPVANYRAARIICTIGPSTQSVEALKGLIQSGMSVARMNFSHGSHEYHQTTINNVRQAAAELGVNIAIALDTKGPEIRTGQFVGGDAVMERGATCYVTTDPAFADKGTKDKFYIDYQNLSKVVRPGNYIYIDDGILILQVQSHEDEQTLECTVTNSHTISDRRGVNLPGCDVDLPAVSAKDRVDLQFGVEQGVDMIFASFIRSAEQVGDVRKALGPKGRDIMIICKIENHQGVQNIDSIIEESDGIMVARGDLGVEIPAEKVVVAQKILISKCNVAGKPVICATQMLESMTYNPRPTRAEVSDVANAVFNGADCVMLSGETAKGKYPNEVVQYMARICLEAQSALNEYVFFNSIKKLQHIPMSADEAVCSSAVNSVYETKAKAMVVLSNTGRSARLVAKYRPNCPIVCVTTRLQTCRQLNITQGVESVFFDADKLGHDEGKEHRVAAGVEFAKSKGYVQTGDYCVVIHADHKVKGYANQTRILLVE
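Kinase-Glo luminescence read after 1 h RT reaction of 0.1 nM LmPK with 0.5 mM PEP and 0.1 mM ADP. Activity scaled between uninhibited and enzyme-free controls.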
Tb PYK inh – T. brucei pyruvate kinase inhibition | 0.12% of 410,000 active | TbPYK enzyme, Kinase-Glo Plus ATP luminescence, 45 min | Potency, µM (titrated, usually from 76.8 µM), actives largely listed as inhibitors; also: nearly all actives have a fitted effect of over 50% in size
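Enzyme and substrate buffer are dispensed first and compound is pin-transferred. ADP at 130 uM final then starts the reaction, which runs 45 min at room temperature. Detection reagent is added for 10 min before luminescence is imaged.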
Numbers stand for hits. Unless noted, calls follow the shape of the dose curve; as a rule, active = well fitted curve in the direction sought with a large enough effect; inconclusive = small, poorly fitted or top-dose-only effect, or another doubt; inactive = no such curve, though single readings can be large; an effect the other way counts as inactive or inconclusive.

How did ClC[C@H]1CO1 (tested in a mixture with another compound) do in these assays?
Tb PYK inh: inactive

How did CC1CCN(CCCn2c(=S)[nH]c3c(sc4ccc([N+](=O)[O-])cc43)c2=O)CC1 do in these assays?
Sm TGR inh: inactive; RE007 growth inh: inactive; LmPK inhibitor: inactive; Tb PYK inh: inactive

What do the screens show for `O=C(NC(=S)Nc1ccc2c(c1)OCCO2)c1ccccc1`?
Sm TGR inh: 8.9µM; RE007 growth inh: inactive; LmPK inhibitor: inactive; Tb PYK inh: inactive

What do the screens show for `COC(=O)c1cc(Nc2nc3ccccc3nc2NS(=O)(=O)c2ccc(C)cc2)ccc1Cl`?
Sm TGR inh: inactive; Tb PYK inh: inactive

Results for CN1CCN(C(=O)c2ccc3c(c2)N(Cc2ccc(Cl)cc2)C(=O)c2ccccc2S3(=O)=O)CC1 ?
Sm TGR inh: inactive; Tb PYK inh: inactive

How did CCSc1nc2sc3c(c2c(=O)[nH]1)CC(C)(CC)OC3 (configuration not stated) do in these assays?
Sm TGR inh: inactive; RE007 growth inh: inactive; LmPK inhibitor: inactive; Tb PYK inh: inactive

How did O=C(NC1CCCC1)C(c1ccc(F)cc1)N(Cc1ccc(Cl)cc1)C(=O)CCl (configuration not stated) do in these assays?
Sm TGR inh: 2.8µM; RE007 growth inh: inactive; LmPK inhibitor: inactive; Tb PYK inh: inactive

What do the screens show for `CCN(CC)S(=O)(=O)c1ccc(Cl)c(NC(=O)COC(=O)c2ccc([N+](=O)[O-])o2)c1`?
Sm TGR inh: 6.31µM; RE007 growth inh: inactive; LmPK inhibitor: inactive; Tb PYK inh: inactive

Results for CCCCCC(=O)Nc1cccc(C2=NOC3(C2)C[C@H](C(N)=O)N(C(=O)CC#N)C3)c1 (some centres not stated) ?
Sm TGR inh: inactive; LmPK inhibitor: inactive

What do the screens show for `CCOC(=O)c1sc(NC(=O)/C=C/c2ccc(F)cc2)nc1C`?
RE007 growth inh: inactive; LmPK inhibitor: inactive; Tb PYK inh: inactive

What do the screens show for `S=c1[nH]nc(-c2ccco2)n1/N=C/c1ccc(Cl)cc1`?
Sm TGR inh: inactive; RE007 growth inh: inactive; LmPK inhibitor: inactive; Tb PYK inh: 3.98µM

Results for CCOC(=O)N1CCN(c2nc(-c3ccc(Cl)cc3)cs2)CC1 ?
Sm TGR inh: inactive; RE007 growth inh: inactive; LmPK inhibitor: inactive; Tb PYK inh: inactive

What do the screens show for `Oc1ccc(/C=N/N2CCCCC2)cc1O`?
Sm TGR inh: 2.8µM; RE007 growth inh: inactive; LmPK inhibitor: inactive; Tb PYK inh: inactive

What do the screens show for `Cc1ccc2c(c1)N=C(c1ccccc1)CC(C(Cl)Cl)=N2`?
Sm TGR inh: 16µM; RE007 growth inh: inactive; LmPK inhibitor: inconclusive; Tb PYK inh: inactive

Results for c1ccc(Cn2c(SCc3nc4ccccc4s3)nnc2-c2ccco2)cc1 ?
Sm TGR inh: 12.6µM; RE007 growth inh: inactive; LmPK inhibitor: inactive; Tb PYK inh: 28.2µM

What do the screens show for `COc1ccc(-c2nc(CS(=O)CC(=O)NCCc3ccc(C)cc3)c(C)o2)cc1OC` (configuration not stated)?
Sm TGR inh: 39.8µM; RE007 growth inh: inactive; LmPK inhibitor: inactive; Tb PYK inh: inactive

Results for O=C(COC(=O)c1nc(Cl)c(Cl)c(Cl)c1Cl)c1ccc[nH]1 ?
Sm TGR inh: 20µM; RE007 growth inh: inactive; Tb PYK inh: inactive

How did Cc1ccc(CNC(=O)c2cc3c(=O)n(C)c4ccccc4c3n2C)o1 do in these assays?
Sm TGR inh: inactive; RE007 growth inh: inactive; LmPK inhibitor: inactive; Tb PYK inh: inactive

Results for C/C(=N\N=C(/N)SC1CC(=O)N(c2ccc(Br)cc2)C1=O)c1cccs1 (configuration not stated) ?
Sm TGR inh: 14µM; RE007 growth inh: inactive; LmPK inhibitor: inactive; Tb PYK inh: inactive

What do the screens show for `CC(C)(C)C(=O)/C(=C/c1ccc(Cl)cc1)n1cncn1`?
Sm TGR inh: inconclusive; RE007 growth inh: inactive; LmPK inhibitor: inactive; Tb PYK inh: inactive

How did CCc1ccccc1NC(=O)c1cc(S(=O)(=O)N(CC)c2ccccc2)ccc1F do in these assays?
Sm TGR inh: inactive; Tb PYK inh: inactive

How did CCc1ccccc1NC(=O)CSc1nncn2c1cc1oc(C)cc12 do in these assays?
Sm TGR inh: inactive; Tb PYK inh: inactive

Results for Cn1cc(C=C2C(=O)NC(=O)NC2=O)c2ccccc21 ?
Sm TGR inh: inconclusive; RE007 growth inh: inactive; LmPK inhibitor: inactive; Tb PYK inh: inactive

Results for CCCOc1ccc(C(=O)NC(=S)Nc2nc3ccc(C)cc3s2)cc1 ?
Sm TGR inh: inactive; LmPK inhibitor: inactive

Results for O=C(CCC(=O)N1CCN(c2ccc(C(F)(F)F)cn2)CC1)c1cccs1 ?
Sm TGR inh: inactive; RE007 growth inh: inactive; Tb PYK inh: inactive

What do the screens show for `CCCCN1C(=O)c2[nH]nc(-c3ccccc3O)c2C1c1ccc(OCc2ccccc2)c(OC)c1` (configuration not stated)?
Sm TGR inh: inactive; Tb PYK inh: inactive

What do the screens show for `COc1ccc(N2CSC3=C(C#N)C(c4ccc(OC)c(OC)c4)CC(=O)N3C2)c(OC)c1` (configuration not stated)?
Sm TGR inh: 7.9µM; RE007 growth inh: inactive; LmPK inhibitor: inactive; Tb PYK inh: 7.9µM

What do the screens show for `CCCN(CCC)CCNC(=O)CS(=O)Cc1nc(-c2ccc(C)cc2)oc1C` (configuration not stated)?
Sm TGR inh: inactive; RE007 growth inh: inactive; LmPK inhibitor: inactive; Tb PYK inh: inactive

Results for COc1cccc(CC2(CO)CCCN(Cc3ccccc3-c3ccco3)C2)c1 (configuration not stated) ?
Sm TGR inh: 50.1µM; RE007 growth inh: inactive; LmPK inhibitor: inactive; Tb PYK inh: inactive

Results for Cc1ccc(-n2nnnc2SCC(=O)N2CC(=O)Nc3ccccc32)cc1 ?
Sm TGR inh: 45µM; RE007 growth inh: inactive; LmPK inhibitor: inactive; Tb PYK inh: inactive

How did Cc1oc(-c2ccccc2)nc1CNC(=O)Nc1ccccc1 do in these assays?
Sm TGR inh: inactive; Tb PYK inh: inactive

Results for CN1C(=O)C(Cc2cccc3ccccc23)C(=O)N(C)C1=O ?
Sm TGR inh: 14µM; RE007 growth inh: inactive; LmPK inhibitor: inactive; Tb PYK inh: inactive

What do the screens show for `Cc1cc2c(cc1C)CN(c1ccccc1)C2`?
Sm TGR inh: inconclusive; RE007 growth inh: inactive; LmPK inhibitor: 16µM; Tb PYK inh: inactive

Results for CC(C)c1ccc2oc3nc(N)c(C(=O)O)cc3c(=O)c2c1 ?
Sm TGR inh: inactive; LmPK inhibitor: 7.08µM; Tb PYK inh: inconclusive

Results for CCCC(=O)N(C1CC(C)C(C#N)(C#N)C1(C#N)C#N)N(C)C (configuration not stated) ?
Sm TGR inh: 2µM; RE007 growth inh: inactive; LmPK inhibitor: inactive; Tb PYK inh: inactive

Results for CCN(Cc1ccccc1)C(=O)c1cc2c(OC)c(OC)c(OC)cc2[nH]1 ?
Sm TGR inh: 35µM; RE007 growth inh: inactive; LmPK inhibitor: inactive; Tb PYK inh: inactive

Results for O=S(=O)(NCCS(=O)(=O)N1CCN(c2cccc(Cl)c2)CC1)c1ccc(F)cc1 ?
Sm TGR inh: inactive; Tb PYK inh: inactive

How did Cc1cnnn1-c1ccc(C(=O)CCl)cc1 do in these assays?
Sm TGR inh: 5.6µM; RE007 growth inh: inactive; LmPK inhibitor: inactive; Tb PYK inh: inactive

Results for O=[N+]([O-])c1ccc(Sc2nnnn2-c2ccccc2)nc1 ?
Sm TGR inh: 14µM; RE007 growth inh: inconclusive; LmPK inhibitor: inactive; Tb PYK inh: inactive

Results for CCOc1ccc(NC(=O)c2c(NCc3cccs3)sc3c2CCC(C)C3)cc1 (configuration not stated) ?
Sm TGR inh: inactive; Tb PYK inh: inactive
